# Out of some 370,000 compounds screened, about 4,700 (1.3%) were called active. The sample as a whole holds a higher share of actives than the screen did. Unmarked numbers belong to inactive results.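 How the source made its calls: active means inhibition above the plate cutoff, the mean of all test compounds on that plate plus 3 SD (cut at about 35% in these data); inactive means the rest.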
# Test: binders of r(CAG) RNA repeats, primary screen, biochemical, fluorescence (AID 651821);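 further: 0% = DMSO alone and 100% = 100 µM mitoxantrone as full dye displacement; higher means more dye released from RNA so lower well fluorescence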
# Conditions: r(CAG) RNA repeat, TO-PRO-1 dye displacement fluorescence; at 3 µM; active compounds read high
row,Structure (SMILES),inhibition
1,O=C(N/N=C/c1c(Cl)[nH]c2ccccc12)c1sc2ccccc2c1Cl,35.6% (active)
2,Cc1cc2c(nc1C)CCCN2C,-0.74%
3,Cc1ccc(Cn2cc(CN3[C@@H](C)COc4cc(Br)ccc4S3(=O)=O)nn2)cc1,3.68%
4,Cc1ccc(CNC(=O)Nc2nnc([C@H]3C[C@H](O)[C@@H](CO)O3)s2)cc1,6.41%
5,O=C(N/N=C/c1cc([N+](=O)[O-])ccc1O)/C(=C\c1cccs1)NC(=O)c1ccccc1,32.3%
6,CCc1c(-c2ccccc2OC)ncn1CCc1ccccc1OC,-2.09%
7,O=C(C1CCN(S(=O)(=O)c2ccc(Br)s2)CC1)N1CCN(C2CCCCC2)CC1,-5.64%
8,Cc1ccccc1CN1CCCCC(NC(=O)c2cccc(C#N)c2)C1=O (configuration not stated),3.06%
9,CCOC(=O)[C@]12CCCC=C1N(CCCOC)C(=O)[C@@H]2CC(=O)N1CCOCC1,0.28%
10,C[C@H](C(=O)N(C)c1ccccc1)[C@@H](O)c1ccc2ccccc2c1,1.73%
11,N#Cc1ccccc1CN1C(=O)S/C(=C/c2cccn2-c2cccc(C(=O)O)c2)C1=O,58.4% (active)
12,CC(C)(C)C(c1nc2ccccc2[nH]1)n1c(Cc2csc3ccccc23)nc2ccccc21 (configuration not stated),6.22%
13,COc1ccc(CCNC(=O)CSc2nc3c([nH]2)c(=O)n(C)c(=O)n3C)cc1,1.31%
14,O=C(NC1CCCCN(Cc2cccc(C(F)(F)F)c2)C1=O)c1ccccc1I (configuration not stated),-0.65%
15,O=S1(=O)c2c(cccc2N2CCCC2)O[C@H](COCc2ccccc2)CN1C1CC1,1.71%
16,CCCCOCCCNC(=O)C[C@H]1C[C@@]2(C(=O)OC)C(=C[C@H](C(C)(C)C)O[C@@H]2C)N(CCc2ccc(OC)c(OC)c2)C1=O,2.98%
17,Cc1cc(C(=O)NN=C/C=C/c2ccco2)n[nH]1,12%
18,C=CCN(C)CC#Cc1ccccc1,-0.11%
19,Cc1nc(NC(=O)C(C)(C)C)sc1[N+](=O)[O-],2.08%
20,O=C(CN1CCN(C(=O)c2ccco2)CC1)Nc1ccc2c(c1)OCO2,0.64%
21,C=CS(=O)(=O)N(Cc1nnn(Cc2ccccc2)c1Br)[C@H](C(=O)OC)C(C)C,-1.47%
22,Cc1ccc(S(=O)(=O)Nc2nc3ccccc3s2)cc1[N+](=O)[O-],45% (active)
23,CC(C)(C)n1nc(C2CC2)c(Br)c1NC(=O)c1ccccc1F,2.68%
24,Cc1ccc(C)c(NC(=O)CCS(=O)(=O)c2ccccc2)c1,5.79%

row,Structure (SMILES),inhibition
1,Cc1ccc(C2=CCN(C)C(=O)N2c2ccc(Cl)cc2)cc1,6.97%
2,O=C(Nc1ccccc1)Nc1nnc(COc2ccccc2F)s1,56.5% (active)
3,COC1=C[C@H](C(=O)NCCNC(C)=O)[C@H](C)[C@@H](c2ccccc2)CC1=O,7.1%
4,COc1ccccc1C(=O)Nc1nc2nc(-c3ccccc3)cc(=O)n2[nH]1,7.94%
5,CCOC(=O)[C@@]12CN(C(=O)OC(C)(C)C)CC=C1N(Cc1ccc(OC)cc1)C(=O)[C@H]2CC(=O)NCc1ccc(OC)c(OC)c1,1.18%
6,Cc1c(NC(=O)c2cc(-c3ccc(Cl)s3)nc3ccccc23)c(=O)n(-c2ccccc2)n1C,7.65%
7,CCCCCCC(=O)Nc1nc(C)c(-c2csc(Nc3cccc(OC)c3)n2)s1,28.5%
8,COc1cc(/C=C/C(=O)OCC(=O)Nc2cccc(Oc3ccccc3)c2)ccc1O,15.1%
9,O=C(O)c1ccccc1/C=N/Nc1ccc(S(=O)(=O)Nc2ccc(Cl)cc2)cc1[N+](=O)[O-],67% (active)
10,COc1cccc(CNC(=O)[C@H]2CCCN2C(=O)[C@H]2CCCN2C(=O)C2CCCCC2)c1,1.57%
11,CCOc1ccc2ccccc2c1/C=N/NC(=O)c1c(C)cc(C)[nH]c1=O,0.65%
12,Nc1ncnc2c1ncn2[C@@H]1O[C@H](C(=O)N[C@@H](CCc2ccccc2)C(=O)NCC(=O)N2CCOCC2)[C@@H](O)[C@H]1O,4.42%
13,COC(=O)Nc1nc2ccc(C(=O)C3CC3)cc2[nH]1,4.25%
14,CC(C)c1ccc(N2CC(C(=O)Nc3nccs3)CC2=O)cc1 (configuration not stated),0.86%
15,Cc1ccc(-n2c(SCC(=O)Nc3ccc(S(=O)(=O)Nc4nccs4)cc3)nnc2-c2ccncc2)cc1,67.7% (active)
16,CC[C@@H](C)[C@H](NC(=O)CCc1c(C)c2cc3c4c(oc3c(C)c2oc1=O)CCCC4)C(=O)O,36.8% (active)
17,CCSc1nsc(NC(=O)Nc2cccc(C(C)=O)c2)n1,62.7% (active)
18,COc1ccc(NC(=O)CSc2nc(NS(=O)(=O)c3ccc(C)cc3)cc(=O)[nH]2)cc1,13.4%
19,O=C(O)C1CC=C(Cl)CC1C(=O)NCc1ccccc1 (configuration not stated),1.32%
20,CCCCNC(=O)C[C@H]1C[C@@]2(C(=O)OC)C(=C[C@H](COCc3ccccc3)O[C@@H]2C)N(Cc2ccc(Cl)cc2Cl)C1=O,8.58%
21,COc1cc(/C=C/C(=O)O)cc(S(=O)(=O)Nc2ccccc2SC)c1OC,8.56%
22,O=C(COc1ccccc1Cl)Nc1ccc(C(=O)c2ccc(C(=O)O)cc2)cc1,41.2% (active)
23,COC(=O)C1CN(CCc2ccccc2)CCS(=O)(=O)N1Cc1ccc(F)cc1 (configuration not stated),5.69%
